# Measured values published in ChEMBL document CHEMBL3988442, “University of Dundee, Small-Polar-MMV Screening Library” (2021).
# Target: T1, Aspartate--tRNA(Asp/Asn) ligase (Mycobacterium tuberculosis (strain ATCC 25618 / H37Rv)) (UniProt P9WFW3)
# T1 sequence (whole entry): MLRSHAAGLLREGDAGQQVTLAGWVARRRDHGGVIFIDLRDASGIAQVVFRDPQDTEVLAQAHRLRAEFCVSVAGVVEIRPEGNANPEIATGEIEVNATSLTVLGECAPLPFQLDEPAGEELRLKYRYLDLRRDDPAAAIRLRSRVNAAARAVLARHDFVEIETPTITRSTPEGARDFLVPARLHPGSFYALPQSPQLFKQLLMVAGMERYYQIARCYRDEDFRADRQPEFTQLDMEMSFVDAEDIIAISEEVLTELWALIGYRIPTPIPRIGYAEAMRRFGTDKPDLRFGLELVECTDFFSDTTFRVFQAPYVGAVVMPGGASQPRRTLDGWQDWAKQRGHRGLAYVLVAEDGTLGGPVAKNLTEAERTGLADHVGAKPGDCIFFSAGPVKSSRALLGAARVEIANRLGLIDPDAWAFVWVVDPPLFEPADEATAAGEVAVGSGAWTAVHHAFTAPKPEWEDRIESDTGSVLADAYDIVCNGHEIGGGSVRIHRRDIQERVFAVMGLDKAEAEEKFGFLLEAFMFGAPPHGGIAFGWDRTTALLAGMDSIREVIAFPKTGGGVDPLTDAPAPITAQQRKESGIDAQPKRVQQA
# Test: Assay for Asp RNA synthetase-1 from Mycobacterium tuberculosis
# Assay type: functional
# Set-up: scale not given: in the data most compounds retested in dose-response had high values
# Conditions: 30 µM
row,SMILES,Percent Effect
1,NS(=O)(=O)Cc1ccc(CNC(=O)NCC2CCOC2)cc1 (stereo not given),-4.55%
2,CCCn1[nH]cc/c1=N\C(=O)CN1CCc2c(nc(C(C)C)n2C)C1,1.84%
3,Fc1cccc(-c2nc(CN3CCOC(Cn4cccn4)C3)co2)c1 (stereo not given),2.49%
4,CC(C)n1cc(CN2CCCN(C(=O)c3cc(Cl)c[nH]3)CC2)cn1,5.29%
5,CC(C)n1ccnc1CN1CCCN(C(=O)CC2C=CCC2)CC1 (stereo not given),1.91%
6,CC(OCC(F)(F)F)C(=O)N1CCCCC1 (stereo not given),1.09%
7,Cc1oc(C)c(C(=O)N2CCCN(Cc3cscn3)CC2)c1C,-1.41%
8,COc1cccc([C@@H]2CN(C(=O)c3ccc(C)cc3O)C[C@H]2C(=O)O)c1,1.74%
9,Cn1cnnc1C1CCCN(C(=O)NCCc2ccccc2F)C1 (stereo not given),-6.03%
10,Cc1noc2nc(C3CCN(Cc4ccncc4)CC3)cc(C(F)F)c12,5.43%
11,CC(=O)Nc1nc(CN2CCCC2c2cnn(C)c2)cs1 (stereo not given),-1.4%
12,Cc1nnc(CN2CCN(CC(O)c3cccc(F)c3)CC2)n1C (stereo not given),-0.288%
13,CCc1ncc2c(n1)CN(Cc1nc(-c3ccccn3)no1)CC2,0.141%
14,CCN(CC)C(CNS(=O)(=O)c1ccc(C(=O)NC)cc1)c1ccco1 (stereo not given),-2.1%
15,O=C(NCc1cccnc1-n1cccn1)C1CC(=O)N(CC2CC2)C1 (stereo not given),-2.05%
16,Cc1cc(NC(=O)NCC2CCOC2)no1 (stereo not given),-7.54%
17,NCC(=O)N1CCCC(c2cncc(Nc3ncccn3)n2)C1 (stereo not given),1.44%
18,Cc1ccc(CC(=O)N2Cc3nccn3CC(Cn3cccn3)C2)cc1 (stereo not given),0.0228%
19,Cc1ccc(-c2ncc(C(=O)NCCNC(=O)C(C)C)s2)c(C)c1,2.19%
20,N#Cc1cc(NC(=O)C2CC=CC2)ccc1N1CCC(O)CC1,-1.55%

row,SMILES,Percent Effect
1,CC(NC(=O)N1CCN(CCc2ccccc2)CC1)c1nncn1C (stereo not given),-7.6%
2,CN(Cc1cscn1)C1CCCN(Cc2noc(C3CC3)n2)C1 (stereo not given),-2.67%
3,CCOCC(O)CN1CCN(C(=O)c2cccnc2OC)CC1 (stereo not given),-1%
4,Cc1noc([C@H]2COC[C@H]3CN(C(=O)Cc4ccc(F)cc4)C[C@H]32)n1,-3.45%
5,O=C(c1ccco1)N1CCOCC2(C1)CN(c1ccccc1)C(=O)CO2 (stereo not given),8.44%
6,O=C(c1cccnc1-n1cccn1)N1CCN(CC2CC2)CC1,-1.91%
7,Cc1cc(-c2cnc(NCc3cccnc3)nc2C(C)C)on1,6.13%
8,COc1cc(S(=O)(=O)N2CCCc3ccccc32)cc(C(=O)O)c1OC,7.13%
9,CC(C)N(C)CCCNC(=O)c1cnc(-c2ccccc2)nc1,3.09%
10,c1cncc(COCc2nnc3n2CCN(Cc2ccsc2)C3)c1,-0.684%
11,OC1CCN(Cc2c(C3CCCNC3)[nH]c3ncccc23)CC1 (stereo not given),7.49%
12,Cc1ccc(C)c(C(NC(=O)C(C)(C)C)c2cccnc2)c1 (stereo not given),-1.21%
13,O=C(NCc1cc[nH]n1)NCC(O)c1ccc(F)cc1F (stereo not given),4.01%
14,COc1ccc(C2CCCN2S(=O)(=O)N(C)CC(C)C)cc1 (stereo not given),1.67%
15,Cc1nn(C)c(N(C)C)c1CNCc1ccccc1Cn1cncn1,-4.47%
16,Cc1ccsc1[C@@H]1CCN(C(=O)c2cc3ccccc3[nH]2)C[C@H]1O,-0.724%
17,CC(C)OCCN1CCN(C(=O)c2cccc(CC#N)c2)CC1,2.85%
18,c1ccc(CN2CCc3ncnc(-c4ccsc4)c3CC2)nc1,0.199%
19,CCN(CC)C(CNC(=O)c1ccc(S(C)(=O)=O)cc1)c1ccco1 (stereo not given),-0.521%
20,COc1ccc(-c2cnc(CN3CCn4c(C)nnc4C3)o2)cc1,0.144%
